17 molecules from PubChem BioAssay (NCI) can be followed below.

Test in all cases: NCI-60 one-dose screen, 48 h (100 = growth as untreated, 0 = no growth, -100 = all killed)
For one assay, the system named is BT-549 breast. Conditions: 10 µM unless noted.
For the next assay, the system named is MDA-MB-435 melanoma. The note with it: 10 µM unless noted.
In another assay the test system is SW-620 colon. Conditions: 10 µM unless noted.
The next assay has as its system MCF7 breast. Conditions: 10 µM.
The subject of the next assay is HCT-116 colon. The note with it: 10 µM unless noted.
The subject of a further assay is HCC-2998 colon. Conditions: 10 µM unless noted.
In a further assay the test system is KM12 colon. Conditions: 10 µM unless noted.

Each structure is given as a SMILES string. This is part of a sample that, as a whole, favours compounds with a hit. Of some 83,000 tested, about 20% had one in any assay.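 The test compound was applied at a single concentration to cells in 96-well plates for 48 hours, and percent growth was recorded.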 Unmarked numbers belong to inactive results. Calls of active or inactive are those of the source. The calls were made as follows: active = growth percent below 10; inactive = the rest.

Consider `CCCCC1CCc2cccc3c(SCC(=O)N(C)c4ccc(Cl)cc4)cc[n+]1c23` (centres undefined), for which the growth is 115% in the assay with BT-549 breast; 103% with MDA-MB-435 melanoma; 106% in the assay with SW-620 colon; 99.1% in the assay on MCF7 breast; 102% in the assay with HCT-116 colon; 114% with HCC-2998 colon. Also, in the assay with KM12 colon, the growth was 108%.

`COc1cc(/C=C2\CCC/C(=C\c3cc(CN4CCCCC4)c(O)c(OC)c3)C2=O)cc(CN2CCCCC2)c1O`: the growth with BT-549 breast is 103%; in the assay with MDA-MB-435 melanoma, 76.8%; with SW-620 colon it was 71.4%; with MCF7 breast, 52.5%; in the assay with HCT-116 colon, 60.1%; in the assay on HCC-2998 colon, 103%. Besides, the growth in the assay on KM12 colon was 73.7%.

With `COc1ccc(S(=O)(=O)N(Cc2ccc3c(n2)C=CC(C)(C)O3)C2CCC2)cc1OC`, the growth is -25.2% (active) in the assay with BT-549 breast; -34.7% (active) with MDA-MB-435 melanoma; 3.81% (active) with SW-620 colon; 2.14% (active) in the assay with MCF7 breast; -5.68% (active) in the assay on HCT-116 colon; -1.63% (active) in the assay with HCC-2998 colon. Further, the growth in the assay on KM12 colon was -1.42% (active).

Consider `Fc1ccc(Oc2ccc(Nc3ncnc4onc(-c5ccccc5)c34)cc2)cc1`, for which the growth is 78.6% with BT-549 breast; 103% in the assay on MDA-MB-435 melanoma; 95% in the assay on SW-620 colon; 94.5% with MCF7 breast; 99.1% with HCT-116 colon; 105% with HCC-2998 colon. Moreover, the growth in the assay with KM12 colon is 99.5%.

Regarding `COc1ccc(C2=Nn3c(NN)nnc3SC2)cc1`, the growth in the assay with BT-549 breast is 108%; in the assay on MDA-MB-435 melanoma it was 103%; in the assay with SW-620 colon, 112%; in the assay on MCF7 breast, 91.4%; in the assay with HCT-116 colon it was 112%; in the assay with HCC-2998 colon it was 111%. Also, the growth in the assay with KM12 colon is 101%.

In the case of `CC1=NCC2NC(=O)NC(C)=C12` (centres undefined), the growth is 96.4% with BT-549 breast; 98.4% in the assay with MDA-MB-435 melanoma; 99.9% in the assay on SW-620 colon; 111% in the assay on MCF7 breast; 101% in the assay with HCT-116 colon; 113% in the assay on HCC-2998 colon. The growth in the assay with KM12 colon was 104%.

As to `Cc1nn(-c2nc3ccccc3[nH]2)c2c1C(c1ccc(OCC(N)=O)cc1)CC(=O)N2` (centres undefined), the growth in the assay on BT-549 breast is 105%; in the assay with MDA-MB-435 melanoma, 98.8%; in the assay on SW-620 colon it was 88.7%; with MCF7 breast, 96%; with HCT-116 colon it was 101%; in the assay on HCC-2998 colon it was 122%. In addition, in the assay on KM12 colon, the growth is 109%.

For the molecule `COc1cc(/C=C2\CN(C)C/C(=C\c3cc(CN4CCCCC4)c(O)c(OC)c3)C2=O)cc(CN2CCCCC2)c1O`, the growth was 61.3% in the assay on BT-549 breast; 2.5% (active) in the assay with MDA-MB-435 melanoma; 20% in the assay on SW-620 colon; 11.7% with MCF7 breast; 30.7% in the assay on HCT-116 colon; 16.1% in the assay on HCC-2998 colon. For the same molecule, the growth in the assay with KM12 colon was 5.98% (active).

For `CCCCNc1nc(NC(C)(C)C)nc(NC(C)(C)C)n1`, the growth in the assay with BT-549 breast was 79.9%; with MDA-MB-435 melanoma it was 72%; with SW-620 colon, 52.3%; in the assay with MCF7 breast it was 56%; in the assay on HCT-116 colon it was 30.8%; with HCC-2998 colon, 74.3%. Besides, in the assay with KM12 colon, the growth is 63.8%.

With `N#Cc1c(N)nc2c(c1N)C(c1ccc(F)cc1)c1ccc(N)cc1O2` (centres undefined), the growth in the assay with BT-549 breast is 93.8%; with MDA-MB-435 melanoma it was 107%; with SW-620 colon, 108%; in the assay on MCF7 breast it was 98.9%; with HCT-116 colon it was 101%; with HCC-2998 colon, 112%. Besides, the growth with KM12 colon was 91.2%.

As for `CCCCN1CCN(c2ccc3nc(-c4ccc5nc(-c6ccc(OCC)cc6)[nH]c5c4)[nH]c3c2)CC1`, the growth is 83.9% with BT-549 breast; 55.1% with MDA-MB-435 melanoma; 8.61% (active) with SW-620 colon; 1.77% (active) in the assay on MCF7 breast; 21.1% with HCT-116 colon; 90.3% with HCC-2998 colon. Moreover, the growth in the assay with KM12 colon was 49.1%.

For `CCN1C(=O)N(CC)C2C1NN=c1s/c(=C3\C(=O)N(C(C)C)c4ccccc43)c(=O)n12` (centres undefined), the growth was 6.02% (active) with BT-549 breast; -12.1% (active) in the assay with MDA-MB-435 melanoma; 27.1% in the assay on SW-620 colon; 20.5% with MCF7 breast; 10.1% in the assay on HCT-116 colon; 20.3% with HCC-2998 colon. The growth in the assay on KM12 colon was 15.3%.

For `CN1C(=O)N(C)C2Nn3c(s/c(=C4\C(=O)N(CCc5ccccc5)c5ccccc54)c3=O)=NC21` (centres undefined), the growth with BT-549 breast is 72.5%; in the assay with MDA-MB-435 melanoma, 5.64% (active); in the assay with SW-620 colon it was 51.9%; in the assay with MCF7 breast it was 43.2%; in the assay on HCT-116 colon, 37.2%; in the assay on HCC-2998 colon it was 85.9%. In the assay with KM12 colon, the growth was 66.1%.

For the molecule `COc1cc(CNC(=O)Cc2ccccc2)ccc1OCc1cn(-c2ccc(F)cc2)nn1`, the growth was 99.8% in the assay on BT-549 breast; 98.4% with MDA-MB-435 melanoma; 109% with SW-620 colon; 91.8% with MCF7 breast; 102% with HCT-116 colon; 106% in the assay on HCC-2998 colon. For the same molecule, in the assay with KM12 colon, the growth was 108%.

`CCOC(=O)c1ccc2[nH]c(-c3ccccc3)cc(=O)c2c1`: the growth in the assay on BT-549 breast is 103%; with MDA-MB-435 melanoma, 107%; in the assay on SW-620 colon, 103%; with MCF7 breast it was 99.8%; with HCT-116 colon it was 99.4%; in the assay with HCC-2998 colon, 112%. In the assay with KM12 colon, the growth is 105%.

Regarding `Cc1c(-c2csc(-n3nc(C(F)(F)F)cc3C(F)(F)F)n2)no[n+]1[O-]`, the growth is 102% in the assay with BT-549 breast; 99.2% with MDA-MB-435 melanoma; 104% in the assay with SW-620 colon; 85.1% in the assay with MCF7 breast; 93.1% in the assay with HCT-116 colon; 112% in the assay with HCC-2998 colon. In addition, the growth in the assay on KM12 colon is 104%.

With `CN1CCN(Cc2ccc(NC(=O)c3cncc(C#Cc4nc(N)nc5[nH]ncc45)c3)cc2C(F)(F)F)CC1`, the growth with BT-549 breast was 82.9%; with MDA-MB-435 melanoma it was 81.5%; in the assay on SW-620 colon, 28%; in the assay with MCF7 breast it was 69.1%; with HCT-116 colon, 49.1%; in the assay on HCC-2998 colon, 133%. Besides, in the assay with KM12 colon, the growth was 81.9%.
